SMILES strings stand for the structures. Results filed as inconclusive are left out. Active and inactive are the calls of the source. Calls come from the whole dose curve; as a rule, active = well fitted inhibition curve with a large enough effect; inconclusive = small, poorly fitted or top-dose-only effect; inactive = flat fitted curve, though single readings scatter.

One experiment concerns KB-3-1. In words: Cytotoxic Profiling of Annotated Libraries Using Quantitative High-Throughput Screening (AID 1296008). Note: nearly all actives have a fitted effect of over 60% in size. The following applies: Five cell lines viability, CellTiter-Glo ATP luminescence, 48-72 h; max response: active compounds read low. In a few lines: (§1)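 Cytotoxicity was measured as CellTiter-Glo ATP luminescence, read after 10 min at room temperature. Compound treatment of the cells lasted 48 or 72 hr at 37 degrees Celsius in a qHTS format.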

The test system of the next experiment is NIH3T3. The description is as above. The following applies: Five cell lines viability, CellTiter-Glo ATP luminescence, 48-72 h; max response: active compounds read low. An outline of the steps: as §1
% is set by controls: 0 for no effect and ±100 for the full control effect; potency is the fitted concentration of half-maximal effect.

With `CC(=O)c1ccc(O[C@@H]2O[C@H](CO)[C@@H](O)[C@H](O)[C@H]2O)cc1`, the max response with KB-3-1 was 2.85% (inactive); in the experiment with NIH3T3, -22.7% (inactive).

In the case of `CO[C@@H](C)Cn1c(=O)n(C)c2cnc3ccc(-c4cncc(C(C)(C)O)c4)cc3c21`, the Potency in the experiment with KB-3-1 is 0.651 µM (active); in the experiment on NIH3T3, 0.326 µM (active).

Take `CS(=O)(=O)c1ccc([C@H](CC2CCCC2)C(=O)Nc2nccs2)cc1`: in the experiment with KB-3-1, the result was inactive. The max response in the experiment with NIH3T3 was -48.7% (inactive).

With `Cc1ncc(CCCN(C)C)cc1Nc1ncc2c(n1)-c1ccc(C(F)(F)F)cc1NC(=S)C2`, the results for the Potency with KB-3-1 and in the experiment with NIH3T3 were 0.0046 µM (active) and 3.66 µM (active), respectively.

Regarding `CC[C@@](C)(Nc1ccnc(-c2c[nH]c3ncccc23)n1)C(=O)NCC(F)(F)F`, the compound was called inactive with KB-3-1. For the same compound, the Potency in the experiment on NIH3T3 is 14.6 µM (active).

Consider `CCOCCn1nc(CC)c2nc(N3CCC(C(=O)O)CC3)nc(Nc3cc(C)ccn3)c21`, for which the figures for the max response in the experiment with KB-3-1 and in the experiment on NIH3T3 were -10.2% (inactive) and 3.17% (inactive), respectively.

In the case of `CCCC1(c2ccccc2)NC(=O)N(CC(=O)N(C)Cc2c(F)cccc2Cl)C1=O` (stereo not drawn), the figures for the max response in the experiment with KB-3-1 and in the experiment with NIH3T3 were -1.57% (inactive) and -2.22% (inactive), respectively.

With `CCNC(=O)C1OC(n2cnc3c(N)nc(NCCc4ccc(CCC(=O)O)cc4)nc32)C(O)C1O` (stereo not drawn), the max response in the experiment with KB-3-1 was -5.77% (inactive); in the experiment with NIH3T3 it was -0.422% (inactive).

For the compound `O=S(=O)(NCC1CC1)c1ccc(Nc2nccc(N3CCCc4cc(O)ccc43)n2)cc1`, the Potency with KB-3-1 is 14.6 µM (active); in the experiment with NIH3T3 it was 5.8 µM (active).

For `CN(C)C/C=C/C(=O)Nc1cccc(C(=O)Nc2ccc(Nc3nccc(-c4cccnc4)n3)cc2)c1`, the Potency with KB-3-1 is 3.66 µM (active); in the experiment with NIH3T3, 10.3 µM (active).

Consider `CCNC(=O)Nc1ccc(-c2nc3c(c(N4CCOC[C@@H]4C)n2)CCN(c2ncccn2)C3)cc1`, for which the Potency with KB-3-1 was 0.291 µM (active); in the experiment on NIH3T3 it was 1.03 µM (active).

For the compound `CNS(=O)(=O)CC1CCC(N(C)c2ncnc3[nH]ccc23)CC1` (stereo not drawn), the max response in the experiment on KB-3-1 was -6.06% (inactive); with NIH3T3, -10.7% (inactive).

For the compound `CC(=O)O[C@@H]1C[C@H](O)[C@@]23CO[C@H](O)[C@]1(C)C2C[C@@H](O)[C@]1(C)C3C(=O)[C@H](OC(C)=O)[C@@]2(C)[C@H](c3ccoc3)C[C@H]3O[C@]321` (stereo partly drawn), the Potency is 0.137 µM (active) in the experiment on KB-3-1 and 0.432 µM (active) in the experiment on NIH3T3.

On to `CNC(=O)c1cccc(-c2ccc3c(N4CCOC[C@@H]4C)nc(N4CCOC[C@@H]4C)nc3n2)c1`, for which the Potency was 0.326 µM (active) in the experiment with KB-3-1 and 1.3 µM (active) in the experiment on NIH3T3.

For `CCC[C@@H]1O[C@@H]2C[C@H]3[C@@H]4CCC5=CC(=O)C=C[C@]5(C)[C@H]4[C@@H](O)C[C@]3(C)[C@]2(C(=O)CO)O1`, the compound was called inactive in the experiment on KB-3-1. Besides, the max response with NIH3T3 is -20.8% (inactive).

Take `COc1cc(N)c(Cl)cc1C(=O)NC[C@@H]1CCN2CCC[C@@H]12`: the values for the max response in the experiment on KB-3-1 and with NIH3T3 were -4.24% (inactive) and -6% (inactive), respectively.

For `COC(=O)C[C@H]1C(C)(C)[C@H](OC(=O)C(C)C)[C@@]2(O)C(=O)[C@]1(C)C1CC[C@]3(C)C(CC(=O)O[C@H]3c3ccoc3)[C@]13O[C@@H]32` (stereo partly drawn), the max response in the experiment on KB-3-1 was 8.04% (inactive); in the experiment on NIH3T3 it was 3.21% (inactive).

Take `CC(C)=CCC[C@](C)(O[C@@H]1O[C@H](CO)[C@@H](O)[C@H](O)[C@H]1O)[C@H]1CC[C@]2(C)[C@@H]1[C@H](O)CC1[C@@]3(C)CC[C@H](O)C(C)(C)C3[C@@H](O[C@@H]3O[C@H](CO)[C@@H](O)[C@H](O)[C@H]3O[C@@H]3OC[C@@H](O)[C@H](O)[C@H]3O)C[C@]12C` (stereo partly drawn): the max response is -9.18% (inactive) in the experiment with KB-3-1 and -2.19% (inactive) in the experiment with NIH3T3.

Turning to `O=C(Nc1ccc(S(=O)(=O)C(F)(F)F)cc1)C1=CCN(c2ncccc2C(F)(F)F)CC1`, the Potency is 23.1 µM (active) with KB-3-1 and 16.4 µM (active) in the experiment with NIH3T3.

As to `CC#CC(=O)N1CCC[C@H]1c1nc(-c2ccc(C(=O)Nc3ccccn3)cc2)c2c(N)nccn12`, the call with KB-3-1 was inactive. In addition, the max response with NIH3T3 was -4.42% (inactive).

On to `Cc1ccc([N+](=O)[O-])cc1S(=O)(=O)N(C)/N=C/c1cnc2ccc(Br)cn12`, for which the Potency with KB-3-1 was 0.146 µM (active); with NIH3T3, 0.461 µM (active).

On to `O=C(O)c1ccc(OC2OC(CO)C(O)C(O)C2O)cc1` (stereo not drawn), for which the max response in the experiment on KB-3-1 was 6.64% (inactive); in the experiment on NIH3T3, 1.85% (inactive).

For `C[C@H](NC(=O)CCc1nc2ccccc2c(=O)[nH]1)c1ccccc1`, the max response was -7.76% (inactive) in the experiment on KB-3-1 and -5.46% (inactive) with NIH3T3.

For the compound `C[C@@H]1O[C@@H](O[C@H]2[C@H](O[C@H]3[C@H](O[C@H]4CC[C@@]5(C)C(CC[C@]6(C)C5CC=C5[C@@H]7CC(C)(C)C[C@@H](O)[C@]7(C)CC[C@]56C)[C@@]4(C)CO)O[C@H](C(=O)O)[C@@H](O)[C@@H]3O)OC[C@H](O)[C@@H]2O)[C@H](O)[C@H](O)[C@H]1O` (stereo partly drawn), the max response was -1.37% (inactive) in the experiment with KB-3-1 and -4.51% (inactive) in the experiment on NIH3T3.

These data come from PubChem BioAssay (NCATS).
